Rows were chosen to be rich in hits. Some 0.95% of all compounds tested hit in one or more screens of this group.
FBPA Giardia inh – qHTS Assay for Inhibitors of Fructose-1,6-bisphosphate Aldolase from Giardia Lamblia; A8B2U2; purified Giardia FBPA; Potency, µM (titrated, usually from 59.6 µM), for the others: at the highest dose activity, negative = inhibition, actives largely listed as inhibitors; 290,000 compounds, 0.71% hits; AID 2451, 2010; also: nearly all actives have a fitted effect of over 55% in size
Target sequence (A8B2U2 whole entry, looked up): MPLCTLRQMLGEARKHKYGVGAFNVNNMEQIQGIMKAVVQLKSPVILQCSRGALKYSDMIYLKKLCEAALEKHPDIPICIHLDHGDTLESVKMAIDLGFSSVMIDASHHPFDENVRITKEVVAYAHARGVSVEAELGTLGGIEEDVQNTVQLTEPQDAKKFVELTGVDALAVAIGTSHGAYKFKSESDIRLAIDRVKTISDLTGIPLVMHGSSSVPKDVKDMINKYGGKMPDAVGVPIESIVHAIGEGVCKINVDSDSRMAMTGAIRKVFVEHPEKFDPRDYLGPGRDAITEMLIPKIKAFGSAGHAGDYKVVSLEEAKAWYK
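40 nM FBPA preincubated 10 min at RT with compound (up to 57.5 uM final), then substrate plus GAPDH/TPI/NAD/arsenate coupling and diaphorase/resazurin added. Fluorescence read after 20 min at RT, 525/598 nm.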
RE007 growth inh – qHTS Assay for Inhibitors of the HIV-1 protein Vpr; S. pombe RE007 Vpr strain, BacTiter-Glo ATP luminescence, 24 h; Potency, µM (titrated, usually from 92.2 µM), inactives show at the highest dose activity change, negative = less growth, actives largely listed as inhibitors; 360,000 compounds, 0.21% hits; AID 651644, 2012; active = well fitted falling curve with a large enough effect; inconclusive = small, poorly fitted or top-dose-only effect; inactive = no such curve, though single readings can be large or run the other way; also: nearly all actives have a fitted effect of over 50% in size
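Fission yeast strain RE007, carrying one chromosomally integrated HIV-1 vpr copy, was seeded at OD 0.01 in PMG+AL medium with 23 nL pinned compound. After 24 h at 30 °C and 99% humidity, viability was read by BacTiter-Glo luminescence.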
TbPYK inhibitor – qHTS of Trypanosoma Brucei Inhibitors. pyruvate kinase (Trypanosoma brucei), Q57TT1. 410,000 compounds, 0.12% hits. Potency, µM (top dose mostly 76.8 µM), for inactives: at the top dose activity, negative = inhibition, hits mostly inhibitors. AID 624173, 2012. TbPYK enzyme, Kinase-Glo Plus ATP luminescence, 45 min; also: nearly all actives have a fitted effect of over 50% in size
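Quantitative HTS: titrated library compounds versus trypanosomal pyruvate kinase in TEA buffer (pH 7.2) containing KCl, MgCl2, BSA and Tween-20. Reactions were initiated with ADP, 130 uM final. Kinase-Glo Plus luminescence was read after 45 min at RT.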
LmPK inhibitor – qHTS Assay for Inhibitors of Leishmania Mexicana Pyruvate Kinase (LmPK); purified LmPK, Kinase-Glo ATP luminescence, 1 h; Potency, µM (series often up to 57.5 µM), for inactives: at the highest dose activity change, negative = inhibition, most hits filed as inhibitors; 290,000 compounds, 0.37% hits
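0.1 nM LmPK, 0.5 mM PEP, 0.1 mM ADP; 50 mM imidazole pH 7.2, 7 mM MgCl2, 50 mM KCl; 1 h RT. Kinase-Glo luminescence readout, normalized to no-enzyme (full inhibition) and uninhibited wells.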
Numbers without * were called inactive; ? = inconclusive; · = not tested or not shown; [ ] = dose if it differs, or a comment. Unless noted, calls follow the shape of the dose curve; as a rule, active = well fitted curve in the direction sought with a large enough effect; inconclusive = small, poorly fitted or top-dose-only effect, or another doubt; inactive = no such curve, though single readings can be large; an effect the other way counts as inactive or inconclusive. % is scaled to controls: 0 for no effect and ±100 for the full control effect; potency is read from the fitted curve at half-maximal effect.

SMILES	FBPA Giardia inh	RE007 growth inh	TbPYK inhibitor	LmPK inhibitor
O=C1OC2(c3ccccc31)c1cc(I)c(O)c(I)c1Oc1c2cc(I)c(O)c1I	15.8µM*	·	?	·
CSCC[C@H](NC(=O)[C@@H](Cc1ccc(O[S+](=O)([O-])O)cc1)NC(=O)[C@H](N)CC(=O)O)C(=O)NCC(=O)N[C@@H](Cc1c[nH]c2ccccc12)C(=O)N[C@H](CCSC)C(=O)N[C@H](CC(=O)O)C(=O)N[C@@H](Cc1ccccc1)C(N)=O	·	·	-6.4%	·
Cc1c(N)nc([C@@H](CC(N)=O)NC[C@H](N)C(N)=O)nc1C(=O)N[C@H](C(=O)N[C@H](C)[C@H](O)[C@H](C)C(=O)N[C@@H](C(=O)NCCc1nc(-c2nc(C(=O)NCCC[S+](C)C)cs2)cs1)[C@H](C)O)[C@H](O[C@@H]1O[C@@H](CO)[C@@H](O)[C@H](O)[C@@H]1O[C@H]1O[C@H](CO)[C@H](O)[C@H](OC(N)=O)[C@@H]1O)c1cnc[nH]1	·	·	7.8%	·
O=C(COc1ccccc1)Nc1nccs1	-1.1%	-9.1%	-16.1%	14.1µM*
Nc1ccc2oc(=O)ccc2c1I	0.0%	·	·	·
O=C1C=CC(=O)N1c1ccc(OC(F)F)cc1	-5.4%	2.82µM*	11.2µM*	3.1%
CC[C@H]1OC(=O)C[C@@H](O)[C@H](C)[C@@H](O[C@@H]2O[C@H](C)C[C@H](N(C)C)[C@@H]2O)[C@@H](CC=O)C[C@@H](C)C(=O)/C=C\[C@]2(C)O[C@H]2[C@@H]1C	·	·	-6.8%	·
O=C(Nc1ccccc1)c1ccc(CSc2ccccn2)cc1	4.1%	?	?	12.6µM*
COc1cccc(N/N=C/c2cccc(Br)c2O)c1	-10.0%	3.8%	-0.5%	-6.2%
CCOc1cc(CNc2ccc(N3CCCCC3)cc2)cc(Br)c1OCC(=O)NC(C)(C)C	-7.3%	·	-4.7%	3.7%
Cc1ccc(O)c(NC2=C(Cl)C(=O)N(Cc3ccccc3)C2=O)c1	-24.6%	3.6%	35.5µM*	-9.5%
COc1cccc(CNC(=O)c2ccc3c(c2)sc2nc(-c4ccccc4)cn23)c1OC	·	·	-6.3%	·
COc1cc(-c2n[nH]c(=S)n2C(C)c2ccccc2)cc(OC)c1OC (stereo unspecified)	12.2%	8.7%	?	?
Cc1ccc(C2CC(=O)C(C=NCCN3CCN(C(=S)Nc4ccc(F)cc4)CC3)=C(O)C2)cc1 (stereo unspecified)	-0.2%	3.2%	-1.1%	6.3%
Cc1c(C(=O)O)c(O)cc2c1C(=O)c1c(O)c([C@H]3O[C@H](CO)[C@@H](O)[C@H](O)[C@H]3O)c(O)c(O)c1C2=O	17.7µM*	·	-27.7%	·
COc1ccc(-c2n[nH]c(=S)n2CC(C)C)cc1	0.9%	-3.9%	?	28.2µM*
O=C(c1cccs1)N1CCc2ccccc21	0.8%	-26.9%	-6.9%	?
COc1cc(SC)ccc1C(=O)Nc1nc2ccccc2[nH]1	-18.0%	3.98µM*	?	-21.8%
Oc1c(CN2CCc3ccccc3C2)cc(Cl)c2cccnc12	?	?	-11.2%	14.9%
COc1cccc(-c2nc(-c3ccccc3)no2)c1	2.3%	-28.7%	0.2%	-9.9%
CC(CN1CCN(C)CC1)OC(=O)c1ccccc1 (stereo unspecified)	-8.7%	-23.5%	-2.7%	-0.5%
CCOC(=O)c1sc2nc(CSc3ccccc3)nc(N3CCC(C(N)=O)CC3)c2c1C	-15.5%	0.3%	1.3%	-6.8%
CO[C@@H]1/C=C\CC(=O)N[C@@H](C)C(=O)OC[C@H](NS(=O)(=O)c2ccc(C)cc2)[C@H](C)/C=C\CC(=O)OC[C@H]1C	-4.8%[12.9 µM]	·	·	·
c1cnc2cc3c(cc2n1)[C@@H]1CNC[C@@H]3C1	·	·	-3.4%	·
CC1=CC(=Nc2c(C)n(C)n(-c3ccccc3)c2=O)C=CC1=O	3.54µM*	·	·	?
SMILES	FBPA Giardia inh	RE007 growth inh	TbPYK inhibitor	LmPK inhibitor
c1ccc(-c2nnc(-c3ccccn3)s2)nc1	-18.3%	-3.2%	?	12.6µM*
CCOc1ccc(N2C(=O)CC(Sc3nc(C)cc(C)n3)C2=O)cc1 (stereo unspecified)	3.0%	-20.3%	3.6%	-2.0%
CCn1c(-c2csc3ccccc23)n[nH]c1=S	1.3%	7.8%	?	10µM*
COc1cccc(C(=O)Nc2nc3ccccc3[nH]2)c1	-16.1%	?	-19.1%	14.1µM*
Cc1ccc(O)c(-c2cc3ccccc3[nH]2)c1	?	35.5µM*	6.1%	-3.8%
CCCC/C=C/[C@H](c1ccccc1)[C@H](CO)Cc1ccc2ccccc2c1	-2.1%	·	·	·
Cc1cccc(N/N=C/c2ccc(O)c(O)c2O)c1	14.1µM*	15.1%	-19.5%	7.6%
